Reference: PubChem BioAssay (Tox21)
Values joined by “and” are separate entries in the source; they are usually repeats but may differ in a detail not shown here. Equal entries are not always repeated. Records with an inconclusive call do not appear. Where a call stands in place of a potency, no number is given. Active and inactive are the calls of the source. The call rests on the fitted dose curve.

Assay: qHTS assay for small molecule agonists of the p53 signaling pathway (AID 651631); further: nearly all actives have a fitted effect of over 15% in size
Details: HCT-116 p53RE-bla reporter, beta-lactamase FRET ratio, 16 h; series mostly up to 73.3 µM
Source text: U.S. Tox21 Program National Center for Advancing Translational Sciences [NCATS] NIH Chemical Genomics Center [NCGC] U.S. Environmental Protection Agency [EPA] National Institutes of Environmental Health Sciences [NIEHS] National Toxicology Program [NTP] U.S. Food and Drug Administration [FDA] Tox21 Assay Overview: p53, a tumor suppressor protein, is activated following cellular insult, including DNA damage and other cellular stresses. The activation of p53 regulates cell fate by inducing DNA repair, cell cycle arrest, apoptosis, or cellular senescence. The activation of p53, therefore, is a good indicator of DNA damage and other cellular stresses. The CellSensor p53RE-bla HCT-116 cell line (Invitrogen) contains a stably integrated beta-lactamase reporter gene under control of the p53 response elements. The activation of the reporter gene under culture conditions can be detected by fluorescence intensity. This cell line was used to screen the Tox21 compound library in a 1536-well plate format and to identify agonists that activate the p53 signaling pathway.
Tox21 Assay Protocol Summary: The p53RE-bla cells were dispensed at 4,000 cells/5 ul/well in 1536-well black wall/clear bottom plates using a Multidrop dispenser. After the assay plates were incubated at a 37 C/5% CO2 incubator for 5 hours, 23 nL of compounds dissolved in DMSO, positive controls or DMSO only was transferred to the assay plate by a pin tool. The plates were incubated at 37 C for 16 hours. After 1 uL of LiveBLAzerTM B/G FRET substrate was added using a Flying Reagent Dispenser, the plates were incubated at room temperature for 2 hours, and fluorescence intensity was measured by an Envision plate reader.
Potency means the concentration at half of the fitted maximal effect.

| Compound | Potency |
| --- | --- |
| O | inactive |
| Cc1ccnc2c1NC(=O)c1cccnc1N2C1CC1 | inactive |
| Nc1cc(Cl)c(-c2cc(Cl)c(N)cc2Cl)cc1Cl | 68.5 µM (active) and 68.6 µM (active) |
| OCCN1CCNCC1 | inactive |
| Nc1nc2ccccc2[nH]1 | inactive |
| Oc1c(Cl)cc(Cl)cc1Sc1cc(Cl)cc(Cl)c1O | 11.9 µM (active) and 34.9 µM (active) and 21.7 µM (active) |
| C=CC(=O)OCCCCCCCC | inactive |
| O=C(OCc1ccccc1)c1ccc(O)cc1 | inactive |
| NCCCCCC(=O)O | inactive |
| Nc1cc(S(=O)(=O)O)cc2cc(S(=O)(=O)O)cc(O)c12 | inactive |
| CC1=C(C=O)C(C)(C)CC=C1 | inactive |
| CC(C)(C)NC(=O)[C@@H]1CN(Cc2cccnc2)CCN1C[C@@H](O)C[C@@H](Cc1ccccc1)C(=O)N[C@H]1c2ccccc2C[C@H]1O | inactive |
| CC(=O)CC(C)=O | inactive |
| CC(C)(O)CCC(C)(C)O | inactive |
| CCCN[C@H]1CCc2nc(N)sc2C1 | inactive |
| C=CS(=O)(=O)O | inactive |
| NC(N)=Nc1nc(CSCC/C(N)=N/S(N)(=O)=O)cs1 | inactive |
| CCCC(=O)c1ccccc1 | inactive |
| O=Cc1ccc(Cl)cc1 | inactive |
| Cc1cccc(O)c1C | inactive |

| Compound | Potency |
| --- | --- |
| CC[C@@H](N)CO | inactive |
| CC(=O)OCCOCCOCCOC(C)=O | inactive |
| c1cnc2cc3c(cc2n1)C1CNCC3C1 | inactive |
| NC(Cc1ccc(Cl)cc1)C(=O)O (stereo not given) | inactive |
| O=C(O)c1cc(Cl)cc(Cl)c1 | inactive |
| CCCNC(C)C(=O)Nc1ccccc1C (stereo not given) | inactive |
| CCN(CC)c1ccc2c(C)cc(=O)oc2c1 | 30.9 µM (active) and 27.3 µM (active) |
| Cc1cccc([N+](=O)[O-])c1C(=O)O | inactive |
| CCc1ccc(C(c2ccc(CC)cc2)C(Cl)Cl)cc1 | inactive |
| CCC(CO)(CO)COCC(CC)(CO)CO | inactive |
| CC(C)CCOC(=O)c1ccc(N(C)C)cc1 | inactive |
| CC1COc2c(N3CCN(C)CC3)c(F)cc3c(=O)c(C(=O)O)cn1c23 (stereo not given) | inactive |
| Cc1scc2c1N(C(=O)CN1CCN(C)CC1)c1ccccc1NC2=O | inactive |
| CCCCC/C=C/CC1CC(=O)OC1=O (stereo not given) | inactive |
| COc1cc(C(=S)N2CCOCC2)ccc1O | inactive |
| CC[C@]1(O)C[C@@H]2CN(CCc3c([nH]c4ccccc34)[C@@](C(=O)OC)(c3cc4c(cc3OC)N(C)[C@H]3[C@@](O)(C(=O)OC)[C@H](OC(C)=O)[C@]5(CC)C=CCN6CC[C@]43[C@@H]65)C2)C1 | 0.0422 µM (active) |
| CCN1CCCC1CNC(=O)c1cc(S(=O)(=O)CC)c(N)cc1OC (stereo not given) | inactive |
| C=CC(=O)OCCCCCCOC(=O)C=C | 11 µM (active) |
| CC(=O)N[C@@H](CS)C(=O)O | inactive |
| CC1=CC(=O)c2ccccc2C1=O | 38.6 µM (active) |
